Measured values taken from PubChem BioAssay (NCI).
The panel holds about 83,000 compounds, 20% with a hit somewhere; the sample as a whole holds those more often.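 48-hour exposure, single concentration, 96-well plates; percent growth endpoint where 0 means no net growth. Active: below 10.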 Values without a mark were called inactive. The source made the active and inactive calls.

Columns and labels:
Assay in all cases: NCI-60 one-dose screen, 48 h (100 = growth as untreated, 0 = no growth, -100 = all killed)
Conditions in all cases: 10 µM unless noted
HCT-15 colon = system: HCT-15 colon
HT29 colon = system: HT29 colon
SNB-75 CNS = system: SNB-75 CNS
U251 CNS = system: U251 CNS
UACC-62 melanoma = system: UACC-62 melanoma
LOX IMVI melanoma = system: LOX IMVI melanoma
SK-MEL-28 melanoma = system: SK-MEL-28 melanoma
PC-3 prostate = system: PC-3 prostate
SK-MEL-5 melanoma = system: SK-MEL-5 melanoma
SNB-19 CNS = system: SNB-19 CNS

SMILES | growth (HCT-15 colon) | growth (HT29 colon) | growth (SNB-75 CNS) | growth (U251 CNS) | growth (UACC-62 melanoma) | growth (LOX IMVI melanoma) | growth (SK-MEL-28 melanoma) | growth (PC-3 prostate) | growth (SK-MEL-5 melanoma) | growth (SNB-19 CNS)
CCCCn1cnc2c(Sc3c([N+](=O)[O-])ncn3C)nc(N)nc21 | 91.6% | 99.7% | 84.3% | 101% | 88.9% | 107% | 98.8% |  |  | 
c1ccc(Cn2cc(-c3nc4ccccc4s3)c3cccnc32)cc1 | 109% | 100% | 91% | 100% | 97.6% | 99.3% | 113% | 97% |  | 
COc1cccc(Nc2nc(SC)nc(-c3cccc([N+](=O)[O-])c3)c2C#N)c1 | 79.2% | 78% | 34% |  | 78.5% | 64.9% |  | 71.2% | 87.2% | 
COc1ccc(-n2nc(C)c3c(Oc4ccc(NC(=O)Nc5c(Cl)cccc5Cl)cc4)ncnc32)cc1 | 105% | 107% | 93.6% | 96.9% | 98.4% | 100% | 106% |  | 99.9% | 
Cc1ccc(OC(=O)c2ccc(Cl)cc2)cc1 | 102% | 89.2% | 77.1% | 102% |  | 99.3% | 106% |  | 103% | 
Cc1cc2nc(NC(=O)CN3CCN(CCN4C(=O)c5cccc6cccc(c56)C4=O)CC3)sc2cc1C | 81.1% | 51.8% | 77.8% | 73.2% | 83.8% | 77.9% | 106% |  | 77% | 
CC(=O)c1nc2ccccc2n1CC(=O)c1cccc(Cl)c1 | 27.3% | 94% | 21% | 14.3% | 31.5% | 36.9% |  |  | -13.2% (active) | 
N#Cc1c(-c2ccc(Cl)cc2)nc(N=Nc2c(O)[nH]c3ccc(Cl)cc23)nc1N1CCOCC1 | 100% | 107% | 68.7% |  | 93.7% | 83.2% | 101% | 99.2% | 97.3% | 
Cc1cc(C)nc(SC2=C(Nc3cccc(Cl)c3C)C(=O)N(Cc3ccccc3)C2=O)n1 | 51.6% [30 µM] | 30.2% [30 µM] | 50.5% [30 µM] | 49.4% [30 µM] | 56.2% [30 µM] | 59% [30 µM] | 85.1% [30 µM] |  | 64.3% [30 µM] | 
C=C1c2nc3ccccc3n2C=C(c2cccc(Cl)c2)N1Cc1ccc(OC)cc1 | 25.7% | 99.1% | 16.5% | 18.4% | 44.7% | 37.2% | 67.7% |  |  | 
C#CC(F)(F)[C@]1(O)CC[C@H]2[C@@H]3CCC4=CC(=O)CCC4=C3[C@@H](c3ccc(C4CC4)cc3)C[C@@]21C | 59.3% | -63.9% (active) | -15.9% (active) | -32.2% (active) |  | -84.6% (active) | 90.2% | -53.8% (active) |  | 
N#CCCN=Nc1c(O)[nH]c2ccc([N+](=O)[O-])cc12 | 102% | 101% | 70.5% |  |  | 90.3% |  | 99.7% | 99.2% | 
O=C(CN(C(=O)Cn1c(=O)n2nnnc2c2ccccc21)c1ccccc1C(F)(F)F)Nc1ccc(C(F)(F)F)cc1 | 102% | 110% | 91% |  | 101% | 98.9% | 108% |  | 102% | 
CCCCCCN(CCCCCC)C(=N)c1ccnc2ccccc12 | 65.9% | 8.96% (active) | 57.6% | 63.9% | 81.3% |  | 88.4% | 58.3% |  | 
COc1ccc(-c2cc(=O)c3c(OC)c4ccoc4cc3o2)cc1 | 92.4% | 82.1% |  | 92.5% | 98.4% | 95.1% | 118% | 86.1% |  | 82.4%
COC(=O)[C@]12CCC(C)(C)C[C@H]1[C@H]1C(=O)C[C@@H]3[C@@]4(C)c5c([nH]c6ccccc6c5=O)C(C)(C)[C@@H]4CC[C@@]3(C)[C@]1(C)CC2 | 46.5% | 45.4% | 65% |  | 54.5% |  | 68% | 36.6% | 12.4% | 
COc1cc(C(=O)Oc2ccccc2OC(=O)c2cc(OC)c(OC)c(OC)c2)cc(OC)c1OC | 99.4% | 110% | 95.3% | 104% | 103% | 94.9% | 120% | 88.8% |  | 
Cc1ccc2c(C(C[N+](=O)[O-])c3ccco3)c(-c3ccccc3)[nH]c2c1 (configuration not stated) | 19.5% | 5.24% (active) | -5.04% (active) | 25.8% | 35.1% | 23.5% | 60.3% |  | 35.6% | 
FC(F)(F)Oc1ccc2nc3nc4ccc[nH]c4cc3c2c1 | 87% | 73.9% | 61.7% | 65.6% | 81% | 80% | 94.6% | 80% |  | 
C=C(C)C(=O)Nc1ccc(NC(C)C)cc1 | 125% | 114% | 102% |  | 118% | 114% | 119% |  |  | 
C#CCOc1ccc2ncnc(N3CCN(C(=O)CCl)CC3)c2c1 | 58.8% [8.25 µM] | 71.7% [8.25 µM] | 101% [8.25 µM] | 91.2% [8.25 µM] | 68.2% [8.25 µM] | 47.4% [8.25 µM] | 98.4% [8.25 µM] |  | 57.7% [8.25 µM] | 
Cc1cc(N2CCCC2)nc(NC2CCCC(Nc3ccnc4cc(Cl)ccc34)C2)n1 (configuration not stated) | -52% (active) | -70% (active) |  |  | -79.8% (active) | -94.2% (active) | -77.5% (active) | -58.1% (active) |  | -20.3% (active)
C=C1C(=O)O[C@H]2[C@H]1CC/C(C=Nc1ccc(C(F)(F)F)cc1N)=C\CC[C@@]1(C)O[C@@H]21 | 2.23% (active) | 1.96% (active) |  | 14.6% |  | -48.9% (active) |  | 14.2% |  | 44%
COC(=O)c1ccc(NC(=O)c2ccc(-c3cccc([N+](=O)[O-])c3)o2)cc1 | 101% | 103% |  | 100% | 95.5% | 96.1% | 100% |  | 97.8% | 94.4%
COc1ccc(/C=C/c2nc(-c3n[nH]c(=O)n3-c3ccccc3)c3ccccc3n2)cc1 | 93.8% | 101% |  | 99.5% | 87.2% | 97.2% | 106% | 95.9% |  | 
CCOc1ccc(C(C)=O)cc1NC(=O)c1cccc(-c2nnn(CC)n2)c1 | 46.8% | 7.72% (active) |  | 22.1% |  | 49.2% |  | 27.3% |  | 36.5%
O=S(=O)(Nc1ccc(Br)c(Cl)c1)c1ccc(-c2cnc(C3CC3)o2)cc1 | 20.7% | -15.3% (active) |  |  | 30.1% | 43.7% | 57.9% | 23.9% | 10.2% | 35%
CS(=O)(=O)c1ccc(-n2nc(-c3ccc(Br)cc3)c3ccccc3c2=O)cc1 | 93.4% | 101% |  | 97.1% | 97% |  | 113% | 89.3% |  | 92.5%
CC1=NN(c2nc(-c3ccc(Cl)cc3)c(C#N)c(N3CCOCC3)n2)C(=O)C1 | 89.3% | 94.1% |  |  | 13.8% | 75.5% | 33.1% | 98.5% | 94.3% | 94.6%
Clc1ccc2c(NCCCCNc3nc(N4CCOCC4)nc4ccccc34)ccnc2c1 | 22.9% | -26.4% (active) |  |  |  | -66.6% (active) | 119% | 38.9% |  | 
